From PubChem BioAssay (NCATS)
Results filed as inconclusive are left out. Calls follow the shape of the dose curve; as a rule, active = well fitted curve in the direction sought with a large enough effect; inconclusive = small, poorly fitted or top-dose-only effect, or another doubt; inactive = no such curve, though single readings can be large or run the other way.

Experiment: KB-8-5-11 P-gp reporter qHTS against the NCATS DSHEA and TCM libraries (AID 1919977); also: 0% is about no effect
Conditions: KB-8-5-11 cells; series mostly up to 26.1 µM; activity change, negative = inhibition: at the top concentration
Method in brief: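 P-gp-overexpressing KB-8-5-11 cells (500/well) were plated in colchicine-free DMEM with 10% FBS, attached ~4 h, then exposed to substance titrations for ~72 h at 37C. Viability was read by CellTiter-Glo luminescence.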

Activity change, negative = inhibition, inactive:
CCCCCCCC/C=C\CCCCCCCCCCCC(=O)O 1.08%
C=C1C[C@]23CC[C@H]4[C@@](C)(CCC[C@@]4(C)C(=O)O)[C@@H]2CC[C@@]1(O[C@@H]1O[C@H](CO)[C@@H](O)[C@H](O)[C@H]1O[C@@H]1O[C@H](CO)[C@@H](O)[C@H](O)[C@H]1O)C3 -7.14%
O[C@@H]1[C@@H](O)[C@H](OC/C=C/c2ccccc2)O[C@H](CO[C@@H]2OC[C@H](O)[C@H](O)[C@H]2O)[C@H]1O 0.291%
CC(C)(O)[C@@H]1CC[C@](C)([C@H]2[C@@H](O)C[C@@]3(C)[C@@H]4C[C@H](O)[C@H]5C(C)(C)[C@@H](O[C@@H]6OC[C@@H](O)[C@H](O)[C@H]6O[C@@H]6O[C@H](CO)[C@@H](O)[C@H](O)[C@H]6O)CC[C@@]56C[C@@]46CC[C@]23C)O1 3.12%
CCCCC/C=C/C(=O)CCc1ccc(O)c(OC)c1 -26.8%
C=C(C)[C@H]1CC=C(C)CC1 -8.96%
C=C[C@](C)(O)CCC=C(C)C 4.74%
CC(C)[C@H](C)CC[C@@H](C)[C@H]1CC[C@H]2[C@@H]3CC=C4C[C@@H](O)CC[C@]4(C)[C@H]3CC[C@]12C 5.24%
O=C(O[C@@H]1Cc2c(O)cc(O)cc2O[C@H]1c1cc(O)c(O)c(O)c1)c1cc(O)c(O)c(O)c1 -6.08%
CCCCCCC/C=C/C(=O)CCc1ccc(O)c(OC)c1 -9.09%
O=C(/C=C/c1ccc(O)c(O)c1)O[C@@H]1CC(O)(C(=O)O)C[C@@H](OC(=O)/C=C/c2ccc(O)c(O)c2)C1O (stereo not given in full) -5.42%
CCCCCC(=O)O 4.8% [at 44.5 µM]
Cc1c(C)c2c(c(C)c1O)CC[C@@](C)(CCC[C@H](C)CCC[C@H](C)CCCC(C)C)O2 0.0638%
CN(CC(=O)O)C(=N)N -7.15% [at 79.1 µM]
C[C@@]12CC[C@@H]3[C@@](CC[C@H]4[C@@]3(C)CCC[C@@]4(C)C(=O)O)(CC1=O)C2 -6.35%
CC(C)=CCC[C@](C)(O)[C@H]1CC[C@]2(C)[C@@H]1[C@H](O)CC1[C@@]3(C)CC[C@H](O)C(C)(C)[C@@H]3[C@@H](O[C@@H]3O[C@H](CO)[C@@H](O)[C@H](O)[C@H]3O[C@@H]3O[C@H](CO)[C@@H](O)[C@H](O)[C@H]3O)C[C@]12C (stereo not given in full) -2.18% [at 14.4 µM]
CC(C)=CCC[C@](C)(OC1OC(COC2OCC(O)C(O)C2O)C(O)C(O)C1O)[C@H]1CC[C@]2(C)[C@@H]1[C@H](O)C[C@@H]1[C@@]3(C)CC[C@H](OC4OC(CO)C(O)C(O)C4OC4OC(CO)C(O)C(O)C4O)C(C)(C)[C@@H]3CC[C@]12C (stereo not given in full) 0.652%
C=C1C[C@@]23CC[C@H]4[C@@](C)(CCC[C@@]4(C)C(=O)O[C@@H]4O[C@H](CO)[C@@H](O)[C@H](O)[C@H]4O)[C@@H]2CC[C@]1(O[C@@H]1O[C@H](CO)[C@@H](O)[C@H](O[C@@H]2O[C@H](CO)[C@@H](O)[C@H](O)[C@H]2O)[C@H]1O[C@@H]1O[C@@H](C)[C@H](O)[C@@H](O)[C@H]1O)C3 -2.46%
C=C1CC/C=C(/C)CC[C@@H]2[C@@H]1CC2(C)C 2.09%
CC1=C2[C@H]([C@@H](C)CC[C@@H]2/C=C(\C)C(=O)O)[C@@H](O)C1 2.32%
CCCCCC/C=C/CCCCCCCCCC(=O)O -2.31%
C=C(C)C1CC=C(C)C(O)C1 (stereo not given) -7.03%
CCCCCCCCCCCCCCCCCCCCCCCCCCCCCCO 8.26% [at 3.26 µM]
C[C@@H]1O[C@@H](OC[C@H]2OC(Oc3c(-c4ccc(O)c(O)c4)oc4cc(O)cc(O)c4c3=O)[C@H](O)[C@@H](O)[C@@H]2O)[C@H](O)[C@H](O)[C@H]1O (stereo not given in full) -2.6%
NC(Cc1c[nH]c2ccccc12)C(=O)O (stereo not given) 5.99%
Cc1ccc(C(C)C)cc1 6.21% [at 44.5 µM]
O=c1cc(-c2ccc(O)cc2)oc2cc(O[C@H]3OC(CO)C(O)C(O)C3O)cc(O)c12 (stereo not given in full) 5.73%
C=C1CC[C@H]2C[C@@H]1C2(C)C -10.3% [at 44.5 µM]
O=c1c(O[C@@H]2O[C@H](CO)[C@H](O)[C@H](O)[C@H]2O)c(-c2ccc(O)c(O)c2)oc2cc(O)cc(O)c12 11%
CC(C)=CCC[C@](C)(O[C@@H]1O[C@H](CO)[C@@H](O)[C@H](O)[C@H]1O)[C@H]1CC[C@]2(C)[C@@H]1[C@H](O)C[C@@H]1[C@@]3(C)CC[C@H](O)C(C)(C)[C@@H]3[C@@H](O[C@@H]3O[C@H](CO)[C@@H](O)[C@H](O)[C@H]3O[C@@H]3O[C@@H](C)[C@H](O)[C@@H](O)[C@H]3O)C[C@]12C 5.66%
CC(C)=CCC[C@](C)(O[C@@H]1O[C@H](CO)[C@@H](O)[C@H](O)[C@H]1O)[C@H]1CC[C@]2(C)[C@@H]1[C@H](O)C[C@@H]1[C@@]3(C)CC[C@H](O[C@@H]4O[C@H](CO)[C@@H](O)[C@H](O)[C@H]4O[C@@H]4O[C@H](CO)[C@@H](O)[C@H](O)[C@H]4O)C(C)(C)[C@@H]3CC[C@]12C 7.73%
CC(C)=CCC[C@](C)(O[C@@H]1O[C@H](CO[C@@H]2O[C@H](CO)[C@@H](O)[C@H](O)[C@H]2O)[C@@H](O)[C@H](O)[C@H]1O)C1CC[C@]2(C)[C@@H]1[C@H](O)CC1[C@@]3(C)CC[C@H](O[C@@H]4O[C@H](CO)[C@@H](O)[C@H](O)[C@H]4O[C@@H]4O[C@H](CO)[C@@H](O)[C@H](O)[C@H]4O)C(C)(C)[C@@H]3CC[C@]12C (stereo not given in full) 14.6% [at 5.42 µM]
COc1ccc(C(=O)O)cc1 -1.45% [at 44.5 µM]
CC(=O)O[C@H]1[C@H](O[C@H]2CC[C@]34C[C@]35CC[C@]3(C)[C@@H]([C@@]6(C)CC[C@@H](C(C)(C)O)O6)[C@@H](O)C[C@@]3(C)[C@@H]5C[C@H](O[C@@H]3O[C@H](CO)[C@@H](O)[C@H](O)[C@H]3O)[C@H]4C2(C)C)OC[C@@H](O)[C@@H]1O 0.576%
CC(C)(O)[C@@H]1CC[C@](C)([C@@H]2[C@H](O)C[C@]3(C)C4C[C@@H](O[C@H]5O[C@@H](CO)[C@H](O)[C@@H](O)[C@@H]5O)C5C(C)(C)[C@H](O[C@H]6OC[C@H](O)[C@@H](O)[C@@H]6O)CC[C@]56CC46CC[C@@]23C)O1 (stereo not given in full) -4.9%
